# Measured values as given in PubChem BioAssay AID449762 (Southern Research Specialized Biocontainment Screening …, 2010).
# About 1,900 (0.58%) of roughly 330,000 compounds were called active. Roughly 4% stayed inconclusive and do not appear here. These entries were drawn from the full list. Potency and affinity values are given separately. Unmarked numbers belong to inactive results. No stated cut-off is given here; in the data, inconclusive means inhibition above about 70% without an active follow-up result; inactive means below that.
# Assay: M. tuberculosis growth inhibition, HTS (AID 449762);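 further: bacterial growth assessed after seven days of incubation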
# Details: M. tuberculosis H37Rv growth inhibition, 7H9 media; at 25 µM; hits give high values
row,SMILES,inhibition [%]
1,O=C(COC(=O)c1ccccc1NS(=O)(=O)c1cccs1)NC1CCCCC1,4.13
2,CCCCOc1ccc(C(=O)NCC(=O)NC2CCC(C)CC2)cc1 (configuration not stated),9.03
3,Cc1c(NC(=O)Nc2ccc(C(C)(C)C)cc2)c(=O)n(-c2ccccc2)n1C,1.52
4,Cc1cc(NC(=O)C(C)C)ncc1NC(=O)c1ccco1,4
5,Cn1c(SCc2ccccn2)nnc1-c1cnccn1,-3.38
6,O=S(=O)(Nc1ccccc1N1CCOCC1)c1c(F)cc(F)cc1Br,-10.8
7,CCN(C[C@H]1N[C@@](CC)(C(=O)OC)[C@H]2C(=O)N(Cc3ccccc3)C(=O)[C@@H]12)C(=O)Nc1ccc(C(F)(F)F)cc1,-6.29
8,CCN(C[C@H]1N[C@@](Cc2ccccc2)(C(=O)OC)[C@H]2C(=O)N(Cc3ccccc3)C(=O)[C@@H]12)C(=O)Nc1ccc(F)cc1,3.17
9,O=C(/C=C/c1ccc(OCCCF)cc1)Nc1ccnc(-c2cccnc2)n1,-3.34
10,COc1ccc(CNC(=O)/C=C/c2ccc(OCCCF)cc2)cc1,0.02
11,CC(C)(C)NC(=O)C(=O)NNC(=O)c1ccco1,-5.31
12,Cc1ccccc1N(CC(=O)NCc1ccncc1)S(C)(=O)=O,1.64
13,CSc1ccc(C(=O)C2CCCN(C(=O)c3nonc3C)C2)cc1 (configuration not stated),12.6
14,CSc1ccc(C(=O)C2CCCN(C(=O)c3ccc4c(c3)OCO4)C2)cc1 (configuration not stated),1.02
15,Cc1ccc(Cn2c([N+](=O)[O-])cnc2C)cc1,2.64
16,Cc1ccc(S(=O)(=O)N(C)CC(=O)Nc2ccc3c(c2)OCO3)cc1,-3.43
17,Cc1ccc(C(=O)OCN2C(=O)c3ccccc3C2=O)c(O)c1,2.23
18,COc1ccccc1NC(=O)C12CC3CC(C1)CC(c1ccc(C)cc1)(C3)C2,-6.68
19,CNC(=O)C12CC3CC(C1)CC(c1ccc(C)cc1)(C3)C2,5.19
20,COCC1CCN(Cc2nc(Cc3ccccc3Cl)no2)CC1,4.51
21,COC(=O)Cn1c(=NC(=O)C(C)(C)C)sc2c(C)cc(C)cc21,-0.87
22,CC(C)C[C@]1(c2ccccc2)ON(c2ccccc2C(F)(F)F)C1=O,-1.86
23,CC[C@]1(c2ccccc2C)ON(c2ccccc2C(F)(F)F)C1=O,0.115

row,SMILES,inhibition [%]
1,CN1CCN(CCCNC(=O)CCCOc2cc(=O)n(C)c3ccccc23)CC1,-3.75
2,CCCCCCCN1C(N(C)C)=NC[C@@H]1Cc1ccccc1,1.63
3,Cc1cccc(-n2ccc(=O)c(C(=O)Nc3ccc(S(=O)(=O)Nc4nccc(C)n4)cc3)n2)c1,6.8
4,CCOC(=O)c1cccc(NS(=O)(=O)c2c(C)[nH]c(C)c2C(=O)N2CCCC2)c1,12.7
5,Cc1cc(NC(=O)/C(C#N)=C/c2ccc(-c3ccc(SC(F)F)cc3)o2)n(-c2ccccc2)n1,4.12
6,COC(=O)/C(C#N)=C/c1ccc(-c2ccc(S(N)(=O)=O)cc2)o1,-0.94
7,C=CCn1c(O)c(C(C)=Nc2cccc(C(=O)O)c2)c(=O)[nH]c1=O,-1.56
8,Cc1cc(C(=O)NNC(=O)c2sccc2C)c(C)o1,-4.39
9,CCN1CCN(C(c2cccs2)C(C)NS(=O)(=O)c2ccc(Br)cc2)CC1 (configuration not stated),-2.6
10,O=C(Nc1nccs1)c1ccc(S(=O)(=O)N2CCCCC2)cc1,-7.33
11,CSCCC(NC(=O)COc1ccccc1)C(=O)NCCOc1ccc(C)cc1 (configuration not stated),1.39
12,COc1ccc(OC)c(S(=O)(=O)Nc2cc3c4c(c2)CCC(=O)N4CCC3)c1,-8.72
13,CC(=O)c1c(C(C)=O)c(C)n(-c2cccc([N+](=O)[O-])c2)c1C,4.11
14,Cc1cc(C(=O)CCl)c(C)n1-c1c(C)n(C)n(-c2ccccc2)c1=O,64.9
15,N#CCCCCn1c(-c2cncs2)nc2ccccc21,-10.4
16,Oc1ccc(C=NCCc2ccccc2)cc1,0.33
17,CCSc1nc2ccccc2n1Cc1cccc([N+](=O)[O-])c1,-1.33
18,Cc1ccc(OC(=O)c2ccc(C)c(C)c2)cn1,38.4
19,CCCCOc1ccc(C(=O)Oc2cccnc2)cc1,50
20,CO/N=C/C(C#N)=C/c1ccc(OC)c(OC)c1,2.72
21,CCCCn1c2ccccc2c2cc(CC(N)=O)ccc21,2.07
22,O=C(CCC(=O)OCc1ccc(Br)cc1)Nc1ccccc1,-10.8
23,COc1ccc(C(=O)NCC(=O)NCC(=O)OCc2ccc(Cl)cc2)cc1,8.99

row,SMILES,inhibition [%]
1,O=C(CNC(=O)c1ccco1)OCc1ccc(C(=O)c2ccccc2)cc1,14.1
2,COc1ccc(CCNC(=O)c2ccc(Cl)cc2)cc1,15.5
3,O=C(CNC(=O)c1ccco1)NCC(=O)OCc1ccc(C(=O)Oc2ccc(Cl)cc2)cc1,-2.15
4,COc1ccc(NC(=O)CCC(=O)OCc2ccc(C(=O)Oc3ccc(Cl)cc3)cc2)cc1,-10.2
5,O=C1CN(C(=O)CSc2ccc(-c3ccc(F)cc3)nn2)c2ccccc2N1,-6.46
6,Cc1ccnc(N=Cc2nc(-c3ccccc3Br)oc2O)c1,2.41
7,Cc1nc(CCNC(=O)c2cc(COc3ccc(F)cc3Cl)on2)sc1C,12.2
8,COc1ccc(-c2nc3c(c(=O)[nH]c(=O)n3Cc3ccccc3)n2CCO)cc1,-6.32
9,CCCOc1ccc(-c2nc3c(c(=O)[nH]c(=O)n3Cc3ccccc3)n2CCO)cc1OCC,-0.79
10,CC(C)c1nc2ccc(Br)cn2c1NC1CCCC1,-4.28
11,CC(Sc1nnc(N)s1)C(=O)NNC(=O)c1cccc(Cl)c1 (configuration not stated),0.75
12,CC1(C)C=Cc2c(ccc3c2OC[C@@H](c2ccc(O)cc2O)C3)O1,4.54
13,CC1(C)C=Cc2c(ccc3c2OC[C@H](c2ccc(O)cc2O)C3)O1,9.89
14,COc1cccc(C(=O)NC(=S)N2c3ccccc3CC2C)c1OC (configuration not stated),-5.31
15,CC1Cc2ccccc2N1C(=S)NC1CCCC1 (configuration not stated),-1.79
16,O=C(Nc1ccccc1N1CCCCC1)c1cccc(Cl)c1,8.39
17,CCC(C)c1ccc(S(=O)(=O)N2CCN(CC(O)CN3CCOCC3)CC2)cc1 (configuration not stated),-16.5
18,CCCOc1ccc(-c2cn3ccccc3n2)cc1[N+](=O)[O-],2.24
19,COc1ccc2c(c1)C(=O)/C(=C/C=C/c1ccccc1)CC2,6.15
20,COc1ccc2c(c1)CC/C(=C/c1cc(OC)c(OC)c(OC)c1)C2=O,50
21,O=C(Nc1ccc(C(=O)NCCCN2CCN(c3ccccc3)CC2)cc1)C1=CSCCO1,4.06
22,CC1CCCN(CCCNC(=O)c2ccc(NC(=O)C3=CSCCO3)cc2)C1 (configuration not stated),-0.6
23,CC(=O)Nc1ccc(NC(=O)CCCSc2nc3ccccc3s2)cc1,0.37

row,SMILES,inhibition [%]
1,COCC(C)n1c(-c2ccc3c(c2)NC(=O)CO3)csc1=Nc1ccc(OC(F)F)cc1 (configuration not stated),5.17
2,COCCN=c1scc(-c2ccc3c(c2)NC(=O)CO3)n1/N=C(\C)c1ccc(O)cc1,6.92
3,CC(=O)N1CCN(S(=O)(=O)c2cccc(C(=O)NC3CCCC3)c2)CC1,-8.08
4,O=C(Nc1ccccc1C1CC1)c1cccs1,-3.36
5,CCc1cccc2c(C(=O)CN3C(=O)NC4(CCCCCC4)C3=O)c[nH]c12,-3.22
6,CN(Cc1cn(C)nc1-c1ccc(Oc2ccccc2)cc1)CC1COCCO1 (configuration not stated),8.39
7,O=C(NCc1cccnc1)c1ccc(Cl)c(Cl)c1,3.71
8,O=C(CN1C(=O)/C(=C/c2ccccc2F)Sc2ccccc21)NCc1cccnc1,14.8
9,CC(C)CCNC(=O)Cc1csc(-c2ccccc2)n1,-12
10,COc1ccc(CC(NC(C)=O)C(=O)NC2CCN(c3c4c(nc5ncnn35)CCC4)CC2)cc1 (configuration not stated),-5.34
11,Cc1ccc(OCC(=O)NC(C)c2ccc(Cl)c(Cl)c2)c([N+](=O)[O-])n1 (configuration not stated),-3.43
12,CC(=O)NC(C)c1ccc(Cl)c(Cl)c1 (configuration not stated),7.59
13,CCOC(=O)Cc1csc(NS(=O)(=O)Cc2ccccc2)n1,-4.69
14,Cc1ccc2cccc(OCC(=O)NCCC3=CCCCC3)c2n1,37.1
15,Cc1ccc(C(=O)N/C(=C\c2cccs2)C(=O)N2CCN(C)CC2)cc1C,0.74
16,CN1C(=O)[C@H]2[C@@H](/C=C/c3ccccc3)N3C(=O)CN(Cc4ccccn4)C(=O)[C@@]3(Cc3ccccc3)[C@H]2C1=O,-6.69
17,COc1ccc(-c2nc(C3CCCCC3)c3cc(OC)ccc3n2)cc1,8.29
18,COc1ccc2nc(C3CCCCC3)nc(C3CCCCC3)c2c1,0.84
19,O=C(NCCC1=CCCCC1)C1CCN(S(=O)(=O)c2ccccc2C(F)(F)F)CC1,-3.46
20,COCCOc1cc(NC(=O)c2ccccc2)c(Cl)cc1Cl,15
21,Nc1c(-c2ccc(Cl)cc2)cnc2c(-c3ccccc3)cnn12,-2.52
22,CC(=O)c1cnc2c(-c3ccc(Cl)cc3)cnn2c1C,-5.22
23,COc1ccccc1NC(=O)CSc1nc2ccccc2c(=O)n1C,0.03
